For 63 compounds, inhibition results are on record in PubChem BioAssay AID1446 (The Scripps Research Institute Molecular Screening Center, 2008).

Screen size: about 220,000 compounds; about 2,400 (1.1%) were called active. The entries come from a sample that favours actives as a whole. A number with no mark means an inactive call.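 Rule for the calls: active = inhibition above the campaign mean plus 3 SD over all tested compounds (cut at about 24% in these data); inactive = the rest.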

A short description of the assay: reduced viability of JAK2V617F-dependent Ba/F3 cells, primary screen, JAK2V617F inhibitor project, cell-based, Ba/F3 EpoR-JAK2V617F, luminescence (AID 1446).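 Note: cytokine-independent growth of Ba/F3 cells driven by EpoR plus mutant JAK2; 0% = DMSO-treated cells and 100% = JAK inhibitor I control.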 Conditions: ATP luminescence, at 5.6 µM, hits give high values.
By inhibition is commonly meant the drop in the measured response relative to a control, in per cent. Consider `O=S(=O)(Nc1n[nH]c(C(F)(F)F)n1)c1ccccc1`, for which the inhibition was -3.72%.

In the case of `Cc1ccc(S(=O)(=O)N(C)C2(C)CCS(=O)(=O)C2)cc1` (stereo not drawn), the inhibition was -0.37%.

Turning to `Fc1ccc(COc2ccc(-c3nnco3)cc2)cc1`, the inhibition was -2.6%.

As to `CCOC(=O)c1c(-c2ccc(C)cc2)csc1/N=C(\C)C1=C(O)c2ccccc2C1=O`, the inhibition is -3.38%.

Regarding `COc1ccc(C(=O)C[n+]2ccc(N)c(C)c2C)cc1`, the inhibition was 97.4% (active).

In the case of `CCN(C(=O)COC(=O)c1cc(NS(=O)(=O)c2ccc(Cl)c([N+](=O)[O-])c2)ccc1O)C1CCCCC1`, the inhibition was -2.87%.

As for `CCCC(=O)Nc1nc2ccc(NC(=O)c3c(F)c(F)c(OC)c(F)c3F)cc2s1`, the inhibition is 81.8% (active).

`O=C(Cc1ccc2c(c1)CCCC2)Nc1ccccc1Cl`: the inhibition is 3.77%.

Regarding `COc1cc(OC)cc(C(=O)N[C@H](C(=O)Nc2nc3ccccc3[nH]2)C(C)C)c1`, the inhibition was 76.2% (active).

Take `O=C1CC(c2c(F)cccc2Cl)C(n2cncn2)C(O)=C1C1NCCc2ccccc21` (stereo not drawn): the inhibition was -3.23%.

For the compound `CC(NC(=O)Nc1ccccc1)C(c1cccs1)N1CCN(c2ccccc2)CC1` (stereo not drawn), the inhibition was -1.45%.

Take `O=C(O)/C=C/c1ccc2c(c1)OCCO2`: the inhibition is 0.26%.

Regarding `COC(=O)Cn1c(O)c(N=NC(=O)OC)c2ccccc21`, the inhibition is -2.09%.

Take `CCCCCCn1c(CN2CCCCC2)nc2c1c(=O)n(C)c(=O)n2C`: the inhibition was -2.26%.

For the compound `O=C(Nc1cccc(F)c1)c1ccc(S(=O)(=O)N2CCCC2)cc1`, the inhibition was 2.9%.

On to `COc1ccc(Cn2c(=O)cc(C)[nH]c2=S)cc1`, for which the inhibition was 2.03%.

As to `CN(Cc1ccccc1)C(=O)CCc1ccccc1`, the inhibition is -4.97%.

Regarding `Cc1ccc(NC(=O)Nc2ccccc2)c(Br)c1`, the inhibition was 1.27%.

For `Cc1ccc(C(=O)NN(CCC#N)C2=NS(=O)(=O)c3ccccc32)cc1`, the inhibition is -4.16%.

With `O=C(CN1CCCCC1)Nc1ccccc1Cl`, the inhibition was 1.81%.

On to `O=[N+]([O-])c1cc(C(F)(F)F)ccc1NN=C1CCCC1`, for which the inhibition is -0.95%.

In the case of `CSCCC(NS(=O)(=O)c1ccc2c(c1)oc(=O)n2C)C(=O)NCc1ccccc1` (stereo not drawn), the inhibition was -3.72%.

As to `COc1cccc(C(=O)Nc2ccc(N3CCCC3)cc2)c1`, the inhibition is 59.5% (active).

In the case of `COc1ccc(OC(C)C(=O)NCCc2nc3ccccc3[nH]2)cc1` (stereo not drawn), the inhibition was -2.24%.

Take `CN(NC(=O)c1ccccc1)c1nc2ccccc2nc1C(F)(F)F`: the inhibition is -2.71%.

With `Cc1cc2c(cc1C)[n+](C)cn2CC(O)COCC1CC=CCC1` (stereo not drawn), the inhibition was 44.4% (active).

`COc1ccc(C(=O)CN(C(=O)c2ccc(Cl)cc2)N2C(=O)c3ccccc3C2=O)cc1`: the inhibition is 0%.

Consider `CCCCOc1ccc(NC(=O)[C@@H]2CCCN2C(=O)C2CCN(S(=O)(=O)c3ccc(C)cc3)CC2)cc1`, for which the inhibition was 1.1%.

Consider `COc1ccc(NC(=O)Nc2ccc3nc(C)c(C)nc3c2)cc1`, for which the inhibition is -2.47%.

Regarding `COc1ccc(CCNC(=O)C(=O)NCC2CCNCC2)cc1OC`, the inhibition was -3.6%.

For `COc1ccc(/C=N/OCC(=O)N(Cc2ccccc2)c2ccccc2C(=O)O)cc1`, the inhibition was -2.1%.

For the compound `COc1ccc2nc(Nc3nc(-c4ccncc4)cs3)sc2c1`, the inhibition was 3.58%.

For `CC(C)(CCl)C(=O)Nc1ccc(Sc2ccc(F)cc2)cc1`, the inhibition was -2.48%.

Turning to `CC(C)CCN1CCN(C/C=C/c2ccco2)CC1CCO` (stereo not drawn), the inhibition was -3.77%.

In the case of `Cc1nc(Cl)c(C#N)c2c1CCCC2`, the inhibition is -4.53%.

As for `COc1ccc(-c2cc(C(F)(F)F)nc(S(C)(=O)=O)n2)cc1OC`, the inhibition was 37.9% (active).

Turning to `CCOC(=O)CSC1=C(C#N)C(c2sccc2C)CC(=O)N1` (stereo not drawn), the inhibition is 83.5% (active).

On to `COC(=O)CNC(=O)c1ccccc1F`, for which the inhibition is -2.64%.

With `CCN1/C(=C\c2ccc3ccccc3[n+]2CC)Sc2cc(C)ccc21`, the inhibition is 99.7% (active).

As for `C/C(=N\NC(N)=S)c1cccnc1`, the inhibition was -4.73%.

On to `COc1cccc(NC(=O)CC2C(=O)NCCN2C(=S)Nc2ccc(F)cc2)c1` (stereo not drawn), for which the inhibition is 3.64%.

On to `O=c1[nH]c2ccccc2s1`, for which the inhibition is 1.22%.

Turning to `Cc1ccc(-c2c[n+](CC(=O)Nc3ccccc3)c3n2CCC3)cc1`, the inhibition was -4.7%.

Consider `Fc1ccc2[nH]c3c(N4CCN(Cc5ccc6c(c5)OCO6)CC4)ncnc3c2c1`, for which the inhibition was 37.1% (active).

For `Cc1ccc(S(=O)(=O)N(C)C)cc1NC(=O)c1ccccc1Br`, the inhibition was 2.86%.

For the compound `Cc1nc(CNS(=O)(=O)c2cc([N+](=O)[O-])ccc2C)cs1`, the inhibition is 0.63%.

For the compound `CCOc1cccc(-n2nnnc2-c2ccc(OC)cc2)c1`, the inhibition is 62.5% (active).

Regarding `CC(CNS(=O)(=O)c1ccc(Br)cc1)CN(C)C` (stereo not drawn), the inhibition is -1.94%.

Regarding `COc1ccc(N(C(=O)c2ccc(C)cc2)S(=O)(=O)c2cccs2)cc1`, the inhibition is 0.51%.

In the case of `CCOC(=O)c1cc(-c2nnc(-c3cc(OC)c(OC)c(OC)c3)o2)c(C)nc1C`, the inhibition was 0.18%.

For `COc1ccc(-c2csc(Nc3ccc(O)cc3)n2)cc1`, the inhibition is 65.8% (active).

Take `Cn1c(-c2ccccc2)c[n+]2c1CCCCC2`: the inhibition is -3.91%.

`O=C(COC(=O)CNS(=O)(=O)c1ccccc1)NC12CC3CC(CC(C3)C1)C2`: the inhibition was 2.17%.

Take `CC(=O)c1ccc(NC(=O)CSC(=S)N2CCCC2)cc1`: the inhibition was -0.78%.

For `CCOC(=O)c1cnc(Nc2nc3ccccc3o2)nc1CSC(=S)N1CCCCC1`, the inhibition was -2.9%.

Take `Cn1cc(C(=O)NCc2ccccc2F)cn1`: the inhibition was -6.67%.

Turning to `Cc1cc(Oc2ccccc2)nc(N2CCOCC2)n1`, the inhibition is 1.31%.

Take `COc1ccc(Nc2cc(=O)oc3ccccc23)cc1`: the inhibition was 55.1% (active).

`Cc1cc(C)nc(NS(=O)(=O)c2ccc(N/C=C\C(=O)c3cccs3)cc2)n1`: the inhibition is 2.57%.

On to `Cc1ccc(-c2cc(=O)c3ccc(F)cc3[nH]2)cc1`, for which the inhibition is -1.31%.

For `Cc1ccc(NC(=S)N(CCN2CCCCC2)Cc2ccco2)cc1C`, the inhibition was -2.95%.

Regarding `CCCCCN(C(=O)NC(=O)Nc1cccc(C)c1C)S(C)(=O)=O`, the inhibition was 1.95%.

Consider `Cc1ccc(NC(=O)CC(=O)Nc2ccc(C)cc2)cc1`, for which the inhibition is -3.42%.
